Among all 5,500 compounds or so, about 2,000 (36%) were called active. Roughly 18% stayed inconclusive and do not appear here. Cut-off read from the data, not from the text of the source: active = normalized growth mostly below about 0.91 (no sharp cut-off); inconclusive = no clear call, values can overlap the other calls; inactive = mostly above about 0.92. Some of the results follow.
Experiment: chemical genetic growth profiling, strain panel (AID 1159580);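 note: tested at 20 µM; growth read once vehicle control cultures reached saturation at 30 °C; 1 = growth at the plate median or of vehicle wells; lower values mean less growth of the strain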
Settings: S. cerevisiae deletion strains, growth OD

Measured: normalized growth

Clc1ccc(C(c2ccc(Cl)cc2)C(Cl)(Cl)Cl)cc1
inactive: locus YAL013W, strain DEP1, stronger effect = lower value 1 | locus YAL021C, strain ccr4, stronger effect = lower value 1.01 | locus YAL026C, strain drs2, stronger effect = lower value 1.01 | locus YAL030W, strain snc1, stronger effect = lower value 1 | locus YBL061C, strain skt5, stronger effect = lower value 1.01 | locus YBR009C, strain hhf1, stronger effect = lower value 0.998 | locus YBR021W, strain FUR4, stronger effect = lower value 0.999 | locus YBR023C, strain chs3, stronger effect = lower value 1.01 | locus YBR171W, strain sec66, stronger effect = lower value 1.01 | locus YBR229C, strain ROT2, stronger effect = lower value 1.02 | locus YBR231C, strain swc5, stronger effect = lower value 1.01 | locus YBR279W, strain paf1, stronger effect = lower value 1.01 | locus YCL011C, strain gbp2, stronger effect = lower value 1.01 | locus YCL016C, strain dcc1, stronger effect = lower value 1.01 | locus YCL029C, strain bik1, stronger effect = lower value 1.01 | locus YCL061C, strain MRC1, stronger effect = lower value 1.01 | locus YCL069W, strain vba3, stronger effect = lower value 0.999 | locus YCR088W, strain abp1, stronger effect = lower value 1.01 | locus YDL005C, strain med2, stronger effect = lower value 1 | locus YDL035C, strain GPR1, stronger effect = lower value 0.983 | locus YDL040C, strain nat1, stronger effect = lower value 1.01 | locus YDL074C, strain BRE1, stronger effect = lower value 1.02 | locus YDL101C, strain DUN1, stronger effect = lower value 1.02 | locus YDL134C, strain PPH21, stronger effect = lower value 1.02 | locus YDL185W, strain tfp1, stronger effect = lower value 0.999 | locus YDL192W, strain arf1, stronger effect = lower value 1 | locus YDR001C, strain nth1, stronger effect = lower value 1.01 | locus YDR069C, strain doa4, stronger effect = lower value 0.992 | locus YDR101C, strain arx1, stronger effect = lower value 0.993 | locus YDR137W, strain rgp1, stronger effect = lower value 1.01 | locus YDR150W, strain NUM1, stronger effect = lower value 1.03 | locus YDR159W, strain sac3, stronger effect = lower value 1.01 | locus YDR162C, strain NBP2, stronger effect = lower value 1.01 | locus YDR195W, strain ref2 1.04 | locus YDR297W, strain sur2, stronger effect = lower value 1.01 | locus YDR318W, strain mcm21, stronger effect = lower value 0.999 | locus YDR334W, strain swr1, stronger effect = lower value 1.02 | locus YDR335W, strain msn5, stronger effect = lower value 1.01 | locus YDR388W, stronger effect = lower value 0.993 | locus YDR392W, strain spt3, stronger effect = lower value 0.977 | locus YDR502C, strain sam2, stronger effect = lower value 0.999 | locus YEL003W, strain gim4, stronger effect = lower value 1.01 | locus YEL037C, strain rad23, stronger effect = lower value 1.01 | locus YEL061C, strain CIN8 (second series), stronger effect = lower value 1.01 | locus YEL061C, strain CIN8, stronger effect = lower value 1.02 | locus YER015W, strain faa2, stronger effect = lower value 1.01 | locus YER016W, strain bim1, stronger effect = lower value 1 | locus YER110C, stronger effect = lower value 0.997 | locus YER111C, strain swi4, stronger effect = lower value 1.01 | locus YER155C, strain BEM2 (second series), stronger effect = lower value 1 | locus YER155C, strain BEM2, stronger effect = lower value 1.02 | locus YER167W, strain BCK2, stronger effect = lower value 1.01 | locus YFR010W, strain ubp6, stronger effect = lower value 1.01 | locus YGL078C, strain dbp3, stronger effect = lower value 1 | locus YGL086W, strain mad1, stronger effect = lower value 1.01 | locus YGL167C, strain pmr1, stronger effect = lower value 1.01 | locus YGL173C, strain kem1, stronger effect = lower value 0.995 | locus YGL227W, strain vid30, stronger effect = lower value 1.01 | locus YGL240W, strain doc1, stronger effect = lower value 0.997 | locus YGL248W, strain PDE1, stronger effect = lower value 1.02 | locus YGL253W, strain hxk2, stronger effect = lower value 1 | locus YGR078C, strain PAC10, stronger effect = lower value 1.01 | locus YGR135W, strain pre9, stronger effect = lower value 1 | locus YGR229C, strain SMI1, stronger effect = lower value 0.997 | locus YGR252W, strain gcn5, stronger effect = lower value 0.916 | locus YHR013C, strain ard1, stronger effect = lower value 1.03 | locus YHR027C, strain rpn1, stronger effect = lower value 1 | locus YHR030C, strain SLT2, stronger effect = lower value 1.03 | locus YHR079C, strain IRE1 (second series), stronger effect = lower value 0.999 | locus YHR094C, strain hxt1, stronger effect = lower value 1 | locus YHR129C, strain ARP1, stronger effect = lower value 1.03 | locus YHR142W, strain chs7, stronger effect = lower value 1.01 | locus YHR200W, strain rpn10, stronger effect = lower value 0.991 | locus YIL066C, strain RNR3, stronger effect = lower value 1.01 | locus YIL073C, strain SPO22, stronger effect = lower value 0.972 | locus YIL125W, strain kgd1, stronger effect = lower value 1 | locus YIR030C, strain dcg1, stronger effect = lower value 0.993 | locus YJL092W, strain hpr5, stronger effect = lower value 1 | locus YJL095W, strain BCK1 (second series), stronger effect = lower value 1.01 | locus YJL095W, strain BCK1, stronger effect = lower value 1.02 | locus YJL115W, strain asf1, stronger effect = lower value 1.02 | locus YJL129C, strain trk1, stronger effect = lower value 0.993 | locus YJL134W, strain LCB3, stronger effect = lower value 1.02 | locus YJL154C, strain vps35, stronger effect = lower value 1.02 | locus YJL164C, strain tpk1, stronger effect = lower value 1.01 | locus YJL166W, strain qcr8, stronger effect = lower value 1 | locus YJL168C, strain set2, stronger effect = lower value 1.01 | locus YJL187C, strain SWE1 (second series), stronger effect = lower value 1.02 | locus YJL187C, strain SWE1, stronger effect = lower value 1.01
